Results filed as inconclusive are left out. Activity calls are given as the source filed them. Unless noted, calls come from the whole dose curve.
Key:
[1] = Nuclear factor erythroid 2-related factor 2/antioxidant responsive element (Nrf2/ARE) small molecule agonists: qHTS cell viability counter screen in human keratinocytes (AID 1919968; active = well fitted curve in the direction sought with a large enough effect in the repeat runs; an effect the other way counts as inactive or inconclusive; note: nearly all actives have a fitted effect of over 55% in size)
Procedure, shortened: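 CellTiter-Fluor fluorescence, read 1 h after reagent, gave viability in the same wells as the ARE-luciferase assay. KeratinoSens cells (1,500/well) had 23 h compound exposure at 37 C/5% CO2 following 5 h plating.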

[2] = Nuclear factor erythroid 2-related factor 2/antioxidant responsive element (Nrf2/ARE) small molecule agonists: luciferase reporter gene qHTS assay in human keratinocytes (AID 1919969); note: nearly all actives have a fitted effect of over 35% in size
[3] = biological target: Gonadotropin-releasing hormone receptor (Homo sapiens) (UniProt P30968); test: Human gonadotropin-releasing hormone receptor (GnRHR) small molecule agonists, calcium flux assay in GnRHR-HEK293 cells (AID 1920063); note: nearly all actives have a fitted effect of over 35% in size
Sequence of Gonadotropin-releasing hormone receptor (Homo sapiens) (P30968 whole entry, looked up): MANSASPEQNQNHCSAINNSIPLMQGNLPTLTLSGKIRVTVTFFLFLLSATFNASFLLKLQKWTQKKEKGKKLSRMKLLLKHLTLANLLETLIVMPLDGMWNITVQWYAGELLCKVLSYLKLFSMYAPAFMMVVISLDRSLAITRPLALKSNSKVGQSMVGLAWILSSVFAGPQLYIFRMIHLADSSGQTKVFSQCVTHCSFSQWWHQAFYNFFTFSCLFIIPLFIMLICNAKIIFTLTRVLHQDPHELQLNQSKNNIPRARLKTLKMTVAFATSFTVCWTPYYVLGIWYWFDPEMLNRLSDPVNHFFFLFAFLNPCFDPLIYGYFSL
Procedure, shortened: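 Agonist mode: compounds at 15 concentrations, in triplicate, went onto calcium dye-loaded GnRHR-HEK293 cells. Intracellular calcium was then followed as 480/540 nm fluorescence at 1 s intervals over 3 min.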

[4] = biological target: KiSS-1 receptor (Homo sapiens) (UniProt Q969F8); test: Human kisspeptin (KISS1R) small molecule agonists, calcium flux assay in KISS1R-HEK293 cells (AID 1920064; active = well fitted curve in the direction sought with a large enough effect in the repeat runs; an effect the other way counts as inactive or inconclusive)
Sequence of KiSS-1 receptor (Homo sapiens) (Q969F8 whole entry, looked up): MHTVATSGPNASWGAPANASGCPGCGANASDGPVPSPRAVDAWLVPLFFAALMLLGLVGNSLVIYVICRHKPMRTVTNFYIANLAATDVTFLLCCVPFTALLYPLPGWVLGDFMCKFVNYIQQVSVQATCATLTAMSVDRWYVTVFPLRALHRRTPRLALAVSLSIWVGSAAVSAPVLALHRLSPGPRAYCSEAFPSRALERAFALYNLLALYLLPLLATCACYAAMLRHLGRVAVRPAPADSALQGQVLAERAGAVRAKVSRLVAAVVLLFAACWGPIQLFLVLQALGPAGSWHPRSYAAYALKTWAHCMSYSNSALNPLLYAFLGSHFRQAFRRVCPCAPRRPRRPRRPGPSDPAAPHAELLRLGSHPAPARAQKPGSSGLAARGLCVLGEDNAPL
Procedure, shortened: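 Agonist mode: intracellular calcium rise tracked at 1 s intervals over 3 min (480/540 nm) immediately after compound addition to dye-loaded KISS1R-HEK293 stable cells. Each compound tested at 15 concentrations in triplicate.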

[5] = p53 small molecule agonists, cell-based qHTS assay with rat liver microsomes (AID 1963578)
Procedure, shortened: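 Compound in DMSO added to p53RE-bla cells 5 h post-plating; rat microsomes/NADPH 0.5 mg/mL final; 16 h, 37 C; LiveBLAzer 2 h RT.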

[6] = p53 small molecule agonists, cell-based qHTS assay with human liver microsomes: qHTS cell viability counter screen (AID 1963579); note: nearly all actives have a fitted effect of over 45% in size
Procedure, shortened: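 HLM-supplemented (0.5 mg/mL final) and NADPH-supplemented (0.5 mg/mL final) p53RE-bla cultures, 4,000 cells per well, were dosed with compounds in DMSO for 16 h at 37 C; luminescent ATP detection (CellTiter-Glo, 30 min, room temperature) quantified surviving cells.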

[7] = p53 small molecule agonists, cell-based qHTS assay with rat liver microsomes: qHTS cell viability counter screen (AID 1963580); note: nearly all actives have a fitted effect of over 45% in size
Procedure, shortened: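 Luminescent ATP readout (CellTiter-Glo, 30 min at room temperature) reports viability of p53RE-bla HCT-116 cells after 16 h at 37 C with test compounds under metabolic activation by rat liver microsomes and NADPH at 0.5 mg/mL final each.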

[8] = p53 small molecule agonists, cell-based qHTS assay: qHTS cell viability counter screen (AID 1963581); note: nearly all actives have a fitted effect of over 45% in size
Procedure, shortened: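 Counter screen read by CellTiter-Glo luminescence (ATP content, 30 min at room temperature), run in the same wells as the beta-lactamase reporter read. HCT-116 p53RE-bla cells saw compounds for 16 h at 37 C.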

[9] = p53 small molecule agonists, cell-based qHTS assay (AID 1963582; active = well fitted activation curve with a large enough effect in the signal ratio in the repeat runs, not every such curve was filed as active; the % refers to the signal ratio)
Procedure, shortened: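 Read-out is beta-lactamase FRET fluorescence after 2 h at room temperature with LiveBLAzer B/G substrate. p53 response element-bla cells were treated 16 h at 37 C with compounds in DMSO, added 5 h after seeding.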

[10] = biological target: Muscarinic acetylcholine receptor M1 (Homo sapiens) (UniProt P11229); test: Cholinergic receptor muscarinic 1 (CHRM1) small molecule antagonists, cell-based qHTS assay (AID 1963588); note: nearly all actives have a fitted effect of over 40% in size
Sequence of Muscarinic acetylcholine receptor M1 (Homo sapiens) (P11229 whole entry, looked up): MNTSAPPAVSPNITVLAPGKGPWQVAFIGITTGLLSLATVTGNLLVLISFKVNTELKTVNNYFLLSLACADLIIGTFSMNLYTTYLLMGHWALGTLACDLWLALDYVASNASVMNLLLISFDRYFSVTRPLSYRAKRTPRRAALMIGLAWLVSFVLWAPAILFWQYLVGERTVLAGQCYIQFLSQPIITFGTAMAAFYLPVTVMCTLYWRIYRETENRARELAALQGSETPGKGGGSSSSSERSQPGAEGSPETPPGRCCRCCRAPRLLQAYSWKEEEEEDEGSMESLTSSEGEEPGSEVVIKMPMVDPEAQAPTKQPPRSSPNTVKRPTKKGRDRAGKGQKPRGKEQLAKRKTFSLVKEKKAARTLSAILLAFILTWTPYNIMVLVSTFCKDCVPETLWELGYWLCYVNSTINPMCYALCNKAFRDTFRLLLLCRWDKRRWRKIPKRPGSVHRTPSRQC
Procedure, shortened: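 Compounds were tested at 15 concentrations in three independent runs. Dye-loaded CHRM1-CHO cells were exposed 5 min at room temperature before stimulation by acetylcholine added at 50nM. Intracellular calcium was read kinetically on FDSS for 3 min.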

[11] = biological target: Muscarinic acetylcholine receptor M1 (Homo sapiens) (UniProt P11229); test: Cholinergic receptor muscarinic 1 (CHRM1) small molecule agonists, cell-based qHTS assay (AID 1963589); note: nearly all actives have a fitted effect of over 35% in size
Procedure, shortened: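 Agonist-mode calcium-flux screen: compounds at 15 concentrations, three independent runs, were pin-transferred onto dye-loaded human CHRM1-CHO cells. Fluorescence was then recorded kinetically every second over minutes.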

[12] = cAMP Responsive Elements (CRE) small molecule agonists, cell-based qHTS assay (AID 1963590)
Procedure, shortened: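 Agonist mode: compound added to CRE-bla HEK 293T cells (2,000/well, 18 h after plating) for 3 h at 37 C/5% CO2. Reporter activity detected via FRET beta-lactamase substrate, 2 h room-temperature loading.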

[13] = cAMP Responsive Elements (CRE) small molecule antagonists, cell-based qHTS assay (AID 1963591; active = well fitted inhibition curve with a large enough effect in the signal ratio in the repeat runs, not every such curve was filed as active; the % refers to the signal ratio)
Procedure, shortened: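 Antagonist mode: compounds are added alongside the adenylyl cyclase activator NKH477 (0.25 uM final) to CRE-bla HEK293T cells for 3 h. LiveBLAzer FRET substrate, 2 h at room temperature, reports bla expression.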

[14] = biological target: Beta-2 adrenergic receptor (Homo sapiens) (UniProt P07550); test: Adrenergic beta2 receptor (ADRB2) small molecule antagonists, cell-based qHTS assay (AID 1963592); note: series mostly up to about 92 µM; nearly all actives have a fitted effect of over 50% in size
Sequence of Beta-2 adrenergic receptor (Homo sapiens) (P07550 whole entry, looked up): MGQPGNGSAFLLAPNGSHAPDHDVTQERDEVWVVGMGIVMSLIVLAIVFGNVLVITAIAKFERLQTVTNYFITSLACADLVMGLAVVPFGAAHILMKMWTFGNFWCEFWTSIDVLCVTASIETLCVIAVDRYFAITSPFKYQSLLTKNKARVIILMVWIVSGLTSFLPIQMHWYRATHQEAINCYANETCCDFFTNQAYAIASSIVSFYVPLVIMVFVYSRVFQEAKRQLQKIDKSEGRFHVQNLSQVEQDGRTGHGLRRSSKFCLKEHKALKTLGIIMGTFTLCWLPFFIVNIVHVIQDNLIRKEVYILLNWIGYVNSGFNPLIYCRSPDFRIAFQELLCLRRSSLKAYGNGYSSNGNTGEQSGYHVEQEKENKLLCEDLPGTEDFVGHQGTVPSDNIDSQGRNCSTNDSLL
Procedure, shortened: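 Assay format: CHO-ADRB2 cells, 18-20hr seeding at 37C/5% CO2, then compound plus 1nM isoproterenol agonist mix for 0.5hr RT. Homogeneous time-resolved fluorescence cAMP detection after 1hr, expressed as 665/615 nm ratio.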

[15] = biological target: Beta-2 adrenergic receptor (Homo sapiens) (UniProt P07550); test: Adrenergic beta2 receptor (ADRB2) small molecule agonists, cell-based qHTS assay (AID 1963593);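 note: CHO cells stably overexpressing human ADRB2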
Procedure, shortened: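 CHO cells stably over-expressing ADRB2 were plated overnight at 37C, then dosed with compounds plus a stimulation mix containing 100uM IBMX and 25uM Ro-20-1724 for 0.5hr at room temperature. cAMP was measured by HTRF competition, 1hr.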

[16] = biological target: D(2) dopamine receptor (Homo sapiens) (UniProt P14416); test: Dopamine D2 receptor (DRD2) small molecule agonists, cell-based qHTS assay (AID 1963594); note: nearly all actives have a fitted effect of over 35% in size
Sequence of D(2) dopamine receptor (Homo sapiens) (P14416 whole entry, looked up): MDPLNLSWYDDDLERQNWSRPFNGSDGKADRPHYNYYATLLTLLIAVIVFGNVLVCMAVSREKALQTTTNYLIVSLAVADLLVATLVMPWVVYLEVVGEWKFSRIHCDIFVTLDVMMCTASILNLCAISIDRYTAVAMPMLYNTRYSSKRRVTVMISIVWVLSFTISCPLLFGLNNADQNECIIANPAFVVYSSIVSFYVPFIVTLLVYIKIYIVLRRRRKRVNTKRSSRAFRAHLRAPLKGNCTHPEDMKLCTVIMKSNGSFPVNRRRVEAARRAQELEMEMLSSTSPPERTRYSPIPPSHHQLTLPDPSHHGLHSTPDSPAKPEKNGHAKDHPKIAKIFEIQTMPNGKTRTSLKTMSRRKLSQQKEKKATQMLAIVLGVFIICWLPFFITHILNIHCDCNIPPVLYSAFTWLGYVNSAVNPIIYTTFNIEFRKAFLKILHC
Procedure, shortened: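 HEK293 cells stably expressing DRD2 were cultured 24 h at 37 C, then given Ro20-1724 (0.1 mM final) and compounds for 10 min at room temperature. NKH477 (200nM) was then added for 30 min. cAMP was read by HTRF.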

[17] = biological target: D(2) dopamine receptor (Homo sapiens) (UniProt P14416); test: Dopamine D2 receptor (DRD2) small molecule antagonists, cell-based qHTS assay (AID 1963595; active = well fitted inhibition curve with a large enough effect in the signal ratio in the repeat runs, with a control signal flat; the % refers to the signal ratio)
Procedure, shortened: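 HEK293 cells stably expressing DRD2 were preincubated with 0.1 mM Ro20-1724, then with compound for 10 min at room temperature. Cells were stimulated with 200 nM NKH477 plus 12 nM quinpirole for 30 min, and cAMP was read by HTRF.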

[18] = G protein-coupled receptor (GPCR) small molecule agonists, calcium flux assay: HEK293 wild type cell line counter screen (AID 1920065)
Procedure, shortened: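 Calcium flux counter screen: compound added in agonist mode at 15 concentrations in triplicate to dye-loaded parental HEK293 cells. Fluorescence (480/540) read kinetically for 3 min; ATP served as positive control.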

[19] = biological target: 5-hydroxytryptamine receptor 2A (Homo sapiens) (UniProt P28223); test: 5-hydroxytryptamine receptor 2A (HTR2A) small molecule antagonists, cell-based qHTS assay (AID 1963586); note: nearly all actives have a fitted effect of over 45% in size
Sequence of 5-hydroxytryptamine receptor 2A (Homo sapiens) (P28223 whole entry, looked up): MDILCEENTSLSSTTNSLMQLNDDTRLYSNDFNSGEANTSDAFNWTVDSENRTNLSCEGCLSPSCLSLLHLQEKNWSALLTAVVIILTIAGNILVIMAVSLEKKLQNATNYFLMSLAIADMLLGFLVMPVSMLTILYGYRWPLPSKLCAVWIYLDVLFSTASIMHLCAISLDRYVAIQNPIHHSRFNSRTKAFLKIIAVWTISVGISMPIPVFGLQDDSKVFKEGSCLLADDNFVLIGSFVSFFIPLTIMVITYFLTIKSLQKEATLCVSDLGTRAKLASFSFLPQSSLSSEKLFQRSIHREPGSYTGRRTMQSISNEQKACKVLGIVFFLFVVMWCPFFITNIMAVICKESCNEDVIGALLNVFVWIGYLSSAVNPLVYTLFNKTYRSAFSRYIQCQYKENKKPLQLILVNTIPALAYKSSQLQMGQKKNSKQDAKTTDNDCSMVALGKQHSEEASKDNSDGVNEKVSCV
Procedure, shortened: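 CHO cells stably expressing human HTR2A were plated for 18 h at 37 C, then loaded with calcium dye for 1 h. Compounds were preincubated 5 min at room temperature before DOI (4 nM solution) was added. Kinetic fluorescence was read for 3 min.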

[20] = biological target: 5-hydroxytryptamine receptor 2A (Homo sapiens) (UniProt P28223); test: 5-hydroxytryptamine receptor 2A (HTR2A) small molecule agonists, cell-based qHTS assay (AID 1963587); note: nearly all actives have a fitted effect of over 30% in size
Procedure, shortened: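 HTR2A-CHO cells, plated 18 h at 37 C/5% CO2, dye-loaded 1 h at 37 C; compounds in DMSO added by pin tool (agonist mode). Intracellular calcium flux read as kinetic fluorescence on FDSS over 2 min at 1 s intervals.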

Measured: Potency

COc1ccc(C(=O)N2CCN(CC(=O)N3CCOCC3)CC2)cc1
not listed: [18] | [19] | [20]
inactive: all other assays above

O=CCCc1ccccc1
not listed: [5] | [8] | [9] | [15]
inactive: all other assays above

Cc1cc(CC(=O)O)c(C)n1-c1ccc(Cl)cc1
not listed: [5] | [12] | [13] | [14] | [16] | [19]
inactive: all other assays above

CC(C)=CC(=O)O
not listed: [10] | [13] | [15] | [18]
inactive: all other assays above

OCC(O)c1ccccc1 (centres undefined)
not listed: [11] | [15] | [17] | [18]
inactive: all other assays above

COc1ccc(NS(=O)(=O)c2ccc(N)cc2)nn1
not listed: [10] | [15] | [18]
inactive: all other assays above

CC(C)(O)c1ccccc1CC[C@@H](SCC1(CC(=O)O)CC1)c1cccc(/C=C/c2ccc3ccc(Cl)cc3n2)c1
not listed: [10] | [11] | [15] | [17] | [18] | [19] | [20]
inactive: all other assays above
